Assay results as given in PubChem BioAssay AID652180 (National Center for Advancing Translational Sciences (NCATS), 2013).
Inconclusive results are not listed. Unmarked numbers belong to inactive results. Calls of active or inactive are those of the source. The call rests on the fitted dose curve; in most records, active means well fitted inhibition curve with a large enough effect; inconclusive means small, poorly fitted or top-dose-only effect; inactive means no such curve, though single readings can be large or run the other way.

Assay: qHTS Assay for Lipid Storage Modulators: 3T3L1 Assay against Probe and Analogs
Conditions: 3T3-L1 lipid droplets, BODIPY imaging, oleic acid, 18-24 h; series mostly up to 46.1 µM; activity change, negative = decreased lipid storage: at the top concentration
How it was run: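 Lipid droplet number and size, plus cell count, were measured by imaging BODIPY- and Hoechst-stained 3T3L1 cells. Compounds (0.46% DMSO final) were co-incubated for 18-24 h with oleic acid, added at 400 uM, to induce droplets. Triacsin C served as control.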

| SMILES | activity change, negative = decreased lipid storage [%] | Potency |
| --- | --- | --- |
| CC(C)(C)OC(=O)NCCOCCOCCOc1cccc(-n2ncc3c2CCCC3NC(=O)c2ccccn2)c1 (centres undefined) | 47 | – |
| Cc1cc2c(cc1C1(c3ccc(C(=O)O)cc3)CC1)C(C)(C)CCC2(C)C | 111 | – |
| O=C(N[C@H]1CCCc2c1cnn2-c1ccc(F)cc1F)c1ccccn1 | 98.8 | – |
| CC(C)(NC(=O)Nc1ccccc1Cl)C(=O)N1CCC(C(=O)O)CC1 | -34.4 | – |
| O=C(Cc1ccccc1)NC1CCCc2c1cnn2-c1ccc(F)cc1F (centres undefined) | -11.1 | – |
| CCOc1ccc(CCNC(=O)c2ccccn2)cc1OCC | -36 | – |
| Cc1cn(-c2cc(NC(=O)c3ccc(C)c(Nc4nccc(-c5cccnc5)n4)c3)cc(C(F)(F)F)c2)cn1 | -41.8 | – |
| CCOc1ccc(CCNC(=O)c2cc3sccc3n2Cc2ccccc2)c(F)c1OCC | – | 526 nM (active) |
| O=C(NC1CCCc2c1cnn2-c1cccc(O)c1)c1ccccn1 (centres undefined) | 15.9 | – |
| CCOc1ccc(CCNC(C)=O)cc1OCC | -8.63 | – |
| O=C(NC1CCCc2c1cnn2-c1ccc(F)cc1F)c1cnccn1 (centres undefined) | 81.4 | – |
| CCOc1cc(CCNC(=O)c2cc3sccc3n2Cc2ccccc2)cc(F)c1OCC | – | 52.6 nM (active) |
| O=C(NC1CCCc2c1cnn2-c1ccc(F)cc1F)C1CCCCN1 (centres undefined) | -11.6 | – |
| CC(C)(C)OC(=O)NC1CCCc2c1cnn2-c1ccc(F)cc1F (centres undefined) | 54.4 | – |
| O=C(NC1CCCc2c1cnn2-c1ccc(F)cc1F)C1CCCCC1 (centres undefined) | 103 | – |
| CCOc1cc(F)c(CCNC(=O)c2cc3sccc3n2Cc2ccccc2)cc1OCC | – | 14.8 nM (active) |
| COc1ccc(-n2ncc3c2CCCC3NC(=O)c2ccccn2)cc1 (centres undefined) | 11.4 | – |
| O=C(NC1CCCc2c1cnn2-c1ccc(F)cc1F)c1cnon1 (centres undefined) | -9.25 | – |
| O=C(NC1CCCc2c1cnn2-c1ccc(F)cc1F)c1ccsc1 (centres undefined) | 55.2 | – |
| CCOc1ccc(CCNC(=O)c2cc3sccc3n2C(C)C)cc1OCC | – | 29.6 nM (active) |
| O=C(NC1CCCc2c1cnn2-c1ccc(F)cc1F)c1ccccn1 (centres undefined) | – | inactive |
| CCOc1ccc(CCNC(=O)c2cnon2)cc1OCC | -17.2 | – |
| O=C(Nc1cccc2c1cnn2-c1ccc(F)cc1)c1ccccn1 | 11.2 | – |
| O=C(O)c1cccc(-c2noc(-c3ccccc3F)n2)c1 | – | 2640 nM (active) |
| Cc1cccc(-c2ccc3ncnc(NCc4cccc(F)c4)c3c2)c1 | 36.3 | – |
| O=C(Nc1cccc2nn(-c3ccc(F)cc3)cc12)c1ccccn1 | 55.5 | – |
| O=C(NC1CCCc2c1cnn2-c1ccc(F)cc1F)c1cccc(=O)[nH]1 (centres undefined) | 27.2 | – |
| CC(C)(C)OC(=O)NCCOCCOCCOc1ccc(-n2ncc3c2CCCC3NC(=O)c2ccccn2)cc1 (centres undefined) | 44.9 | – |
| O=C(NC1CCCc2c1cnn2-c1ccc(F)cc1F)c1cccs1 (centres undefined) | – | inactive |
